Whole data set: some 24,000 sequences, median “enrichment r” near 0.99, cut for the highest 2% near 3.7. The sample as a whole holds a higher share of the highest values than the screen did.

T1: UNK ZnF1-3 (human, UniProt Q9C0B0 31-174)
T1 sequence: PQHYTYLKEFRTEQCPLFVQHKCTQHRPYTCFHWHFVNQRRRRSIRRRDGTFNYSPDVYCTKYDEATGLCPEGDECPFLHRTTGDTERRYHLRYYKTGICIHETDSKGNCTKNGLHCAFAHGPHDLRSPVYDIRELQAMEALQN

B1: chr11:100882373:100882374:+_ENSMUSG00000019302_ENSMUST00000044721|mus_mus|mus_mus_mus_hu_True|28_28 (ssRNA)
RNA: GGGAGUUCUACAGUCCGACGAUCUUCCUGGUUUGUGUUGAUUUCCUUCAGUUCAUUUUCAAUCUUCUCAAAAUUGGCCUCUAAGUCAAUCAUGUCCCGGGGGAAGGGCACCUCUGGGUUUUCACCGGUGUCCAUAAUCGGAAUCAACAGAGGAUUGAGCAUCA
B2: chr1:88750987:88750988:+_ENSMUSG00000053333_ENSMUST00000065694|mus_mus|motif|central (ssRNA)
RNA: GGGAGUUCUACAGUCCGACGAUCUGAUAAGCCUCUUGUGUCCUGUGGUAUGGGGGUGUUCUCAUCUUUCAUAACUGGAGUACGGGAAUCUUCUUUUCCUCUGUCAGGAGUAGAGAUUGACAAUUUCUUAACACCAUCAACCAGCAACAGAGGAUUGAGCAUCA
B3: chr1:225611761:225611762:-_ENSG00000143815_ENST00000272163|hu_mus|hu_hu_hu_mus_True|8_108 (ssRNA)
RNA: GGGAGUUCUACAGUCCGACGAUCCCAGGCCAUCGACCUCUGACCACUUCACCCUCAACAAACUUCCUACUUGGCAUUUUCUAAAAUUAGUCUGGCCGCGCUCCGGCGGGAACUCCAGCCACUCCAGGGAGAAUAGUAGCAGCCCAACAGAGGAUUGAGCAUCA
B4: chr1:180971808:180971809:-_ENSG00000135823_ENST00000258301|hu_mus|FALSE|FALSE (ssRNA)
RNA: GGGAGUUCUACAGUCCGACGAUCUUUUCUUAUGCUCAAUUCAGUUGCAUCCAAGUUGAAUUUUCUAGGAUUUGCUUCAACUAUGCUGAUGGUUUCAUCGAGGUCCUCCAGAUCCCACUCUAUGCUGCGGAGAUUGUUCCUCAGCAACAGAGGAUUGAGCAUCA
B5: 5721493_5721695_819_3pUTR_ENSMUSG00000024937_ENSMUST00000075606|mouse|control|control (ssRNA)
RNA: GGGAGUUCUACAGUCCGACGAUCCUCCUCAUCACUCUCAGCAAAGUCAUCCAGGUUUCCCACGUCACUAGGCUUCACACUCAUGAGGCUGGCCAGACUCUGCAUGUCAUCAUCCGUGGCACGGCCUUCUCGCAGCAGCACCCCCAACAGAGGAUUGAGCAUCA
B6: chr2:49626764:49626765:+_ENSMUSG00000026764_ENSMUST00000028102|mus_hu|FALSE|FALSE (ssRNA)
RNA: GGGAGUUCUACAGUCCGACGAUCGCACACAUCUGUACACACAGAAACUCUACACAGCUCAAAAGACCUGAAACUGGUGUACUGCAGAUGGCUGGAGUAAGCAAGUAUAAAAAAAAAAUGGAAACUGUAGGGGGGGAAAAAUAACAACAGAGGAUUGAGCAUCA
B7: chr4:148551591:148551592:-_ENSMUSG00000063077_ENSMUST00000060537|mus_hu|mus_mus_mus_hu_False|28_68 (ssRNA)
RNA: GGGAGUUCUACAGUCCGACGAUCACCUGACAAAAUUAAAUAUCCCUGUAAAUUAGACAAUAAGCAGCAGGUAACAAAGUCUUUGCUUUGGAAUAUGUGCCAGGAAAAAUCAUGUUUUUUUUAGAUCUCAAGAGACAGUUCACACAACAGAGGAUUGAGCAUCA
B8: chr8:81717444:81717445:+_ENSMUSG00000071064_ENSMUST00000098614|mus_mus|FALSE|FALSE (ssRNA)
RNA: GGGAGUUCUACAGUCCGACGAUCUAAUGUACACAAACCUUGACAGUAUGAGCGUCUGAACAUAAUAUGAGGAGUUAAAAAAAAAGAAAGAAAGAAAGAAAGAAAGAAAGAGAGAGAGAAAGAAAAGAAAGGACAGGAGAGAGACAACAGAGGAUUGAGCAUCA
B9: chr10:33214929:33214930:-_ENSG00000150093_ENST00000302278|hu_hu|hu_hu_hu_mus_True|18_78 (ssRNA)
RNA: GGGAGUUCUACAGUCCGACGAUCAACAAGUUCAUUGAAAAACUCUCCUCUGUCAGUAAGACUGAGCACAUUUUUGUAGCUAAAUGGGCUGGUGCAGUUUUGUUCACUUGUACAAGGGUUCCUGAGCUUUGCUGGGGUUGUGCUCAACAGAGGAUUGAGCAUCA
B10: chr10:112657927:112657928:+_ENSG00000150593_ENST00000280154|hu_mus|FALSE|FALSE (ssRNA)
RNA: GGGAGUUCUACAGUCCGACGAUCAAAAAAAAAAAAAAAAAAAAAAACAAUAACAAAAACAAAAGGAAAAGAAAACCUGUACUGACAACUCUUACAGUUGAGAUCUGUUCUUGGUAACACCUAAGACUGUAAGAGUUGCUGUGCCAACAGAGGAUUGAGCAUCA
B11: chr1:58468927:58468928:-_ENSMUSG00000026034_ENSMUST00000148330|mus_mus|mus_mus_mus_hu_False|18_48 (ssRNA)
RNA: GGGAGUUCUACAGUCCGACGAUCAAUUACUGAAAAAGAUGUUCAUUACCUUAGCUAUGUACUUAAUGAACCAAAUUACCCAAACAACAUAAAAUGUGCAAUAUAAAAAUGUUAAGAAAAUAACUUACUGUACAAAAUAACUUACAACAGAGGAUUGAGCAUCA
B12: chr13:55803104:55803105:+_ENSMUSG00000045767_ENSMUST00000057844|mus_hu|FALSE|FALSE (ssRNA)
RNA: GGGAGUUCUACAGUCCGACGAUCGCACAGCACCAGUAAGUAGAUGUGCUGGAGGGUAGAGGAAGAGGAAUGAAUGUACGAAAGGCAGGGGAGAAAGGGAAGGGUAUGUAUAACAAAAUAAGGAAGGAAAAUAAACUGAAAGGGCAACAGAGGAUUGAGCAUCA
B13: chr2:47387792:47387793:-_ENSG00000143933_ENST00000272298|hu_hu|motif|central (ssRNA)
RNA: GGGAGUUCUACAGUCCGACGAUCUUAGGACAAUGACAGUAAGAUAAGGGAAGAAAACAUGGAGGAAUGAAGUCCGGAUUACGGUACAUGCAUAUUUUUUUGACAGUAGGGAGAAACCUUUUACAGAUAAGUUACAAACAAAGACAACAGAGGAUUGAGCAUCA
B14: chr19:8913615:8913616:-_ENSMUSG00000071658_ENSMUST00000096259|mus_hu|mus_mus_mus_hu_False|98_108 (ssRNA)
RNA: GGGAGUUCUACAGUCCGACGAUCAGGGGGGCACCAAACCCUGCCUCAAAUGGGUGCCCCACCCAGUAGGGAGUUGCAGCUGAAAGUAUCUGAUGCAGAAGCAGUGACUAUACGAAAGGAGGCCCCUGGGGAGGGCCAGGCCAGCAACAGAGGAUUGAGCAUCA
B15: chr17:57746147:57746148:+_ENSG00000141367_ENST00000269122|hu_hu|FALSE|FALSE (ssRNA)
RNA: GGGAGUUCUACAGUCCGACGAUCUUGCCCAGUCUUGCAAGCUGCCUGAAUAUAUUUAAAGUGCACAUCUGGGUCCUGGCUAAAGUUAACAAUGGAUCCCAGAAAAUAAAAGAGACCUUCAAAACUCUUGAAAGAUUCAAAAAGCAACAGAGGAUUGAGCAUCA
B16: chr19:8913615:8913616:-_ENSMUSG00000071658_ENSMUST00000096259|mus_hu|mus_mus_mus_hu_False|1_38 (ssRNA)
RNA: GGGAGUUCUACAGUCCGACGAUCAGGGUACCAAAACCUUCUGCCUGAAAUGGGUGCCCCACCCAGUAGGGAGUUGCAGCUGAAAGUAUCUGAUGCACUGACAGUUACUAUACGAAAGGAGGCCCCUGGGGAGGGCCCGAGAUCCAACAGAGGAUUGAGCAUCA
B17: chr1:178664722:178664723:-_ENSMUSG00000057335_ENSMUST00000057037|mus_mus|motif|central (ssRNA)
RNA: GGGAGUUCUACAGUCCGACGAUCAGUCGUUGUUGCUGUCUUGCAGGGUCCUUACAAAUGUGUAAGACUGACAAAGGGUUACGGUGGACCUACAGGGAAACACAGAAGCAAUUCAAUGACUGGGAGUGCAACUAUCAACUACUCCAACAGAGGAUUGAGCAUCA

The target in this assay is T1, UNK ZnF1-3. In words: nsRBNS (natural sequence RNA bind-n-seq); RBNS binding buffer (assumed for nsRBNS): 25 mM Tris pH 7.5, 150 mM KCl, 3 mM MgCl2, 0.01% Triton X-100, 500 ug/ml BSA, 20 U/ml SUPERase-In, 4 C; UNK is unkempt and MSI1 is Musashi-1; names of the RNAs are library labels; protein concentration not given here; high values mean tight binding.
Take B1: the binding signal came out at 0.609 enrichment R. Next, B2: 0.776 enrichment R; B3: 1.34 enrichment R; B4: 0.284 enrichment R. Next, B5: 0.928 enrichment R. With B6, the binding signal turned out to be 9.96 enrichment R. Next, B7: 1.18 enrichment R.

Turning to B8, the binding signal amounted to 4.04 enrichment R. B9 showed a binding signal of 1.36 enrichment R. The molecule B10 showed a binding signal of 8.87 enrichment R. The molecule B11 displayed a binding signal of 0.974 enrichment R. With B12, the binding signal is 5.32 enrichment R. The result for B13 reads 1.89 enrichment R. Next, B14: 1.63 enrichment R; B15: 2.24 enrichment R.

B16 gave a binding signal of 1.39 enrichment R. The result for B17 reads 1.23 enrichment R.

Values taken from PMC12136788.
